Among all 410,000 compounds or so, about 5,000 (1.2%) were called active. Entries that show only a call come without a potency. Inconclusive results (about 13%) are left out. The sample holds actives, similar compounds and a random draw of the others, so the mix is not that of the screen. Calls come from the whole dose curve; as a rule, active = well fitted inhibition curve with a large enough effect; inconclusive = small, poorly fitted or top-dose-only effect; inactive = no such curve, though single readings can be large or run the other way.
assay: qHTS for Inhibitors of TGF-b; conditions: HepG2 CAGA-GFP TGF-b/SMAD3 reporter, GFP fluorescence, 18 h, TGF-beta stimulated, 500 pg/mL final; series mostly up to 46.1 µM; note: nearly all actives have a fitted effect of over 65% in size
Procedure, shortened: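 Read-out: total well GFP (ex488/em500-530) summed from mean per-cell fluorescence. Cells: HEPG2 CAGA-GFP, 1% FBS DMEM, 18 h at 37 degrees C with 500 pg/mL final TGF-beta. Unstimulated wells served as the full-inhibition control; stimulated DMSO wells = 0%.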
Potency is the fitted concentration of half-maximal effect.

Row | Compound | Potency
1 | CC1=C(C(=O)N2CCOCC2)CC(CC(=O)NCCN2CCOCC2)C(=O)N1CCC1=CCCCC1 (configuration not stated) | inactive
2 | Cc1c(Cl)cccc1NC(=O)CCS(=O)(=O)c1ccc2c(c1)oc(=O)n2C | inactive
3 | Cc1nc2ccccn2c(=O)c1NC(=O)c1c(F)cccc1F | inactive
4 | O=C(c1ccccc1F)N1CCC(c2nc3c(nnn3Cc3cccc(F)c3)c(=O)[nH]2)CC1 | inactive
5 | CCOc1cc(C2c3c(-c4ccc(Br)cc4)n[nH]c3C(=O)N2c2ccc(Cl)cc2)ccc1O (configuration not stated) | 4.47 µM (active)
6 | COc1ccc(CNC(=O)c2cc3c(s2)-c2ccccc2OC3)cc1 | inactive
7 | CC1=C(c2ccc(C)cc2)S(=O)(=O)NC1=NCCCN1CCN(c2cc(C)ccc2C)CC1 | 20 µM (active)
8 | CCc1ccc(S(=O)(=O)Nc2cc3c(C(=O)OCc4ccccc4)c(C)oc3c3ccccc23)cc1 | inactive
9 | O=Cc1cn(CCOc2ccc(F)cc2)c2ccccc12 | 3.98 µM (active)
10 | CCOc1ccc(CCN2C(=S)N([C@@H](CC(C)C)CN3CCC[C@@H]3CN3C(=S)NC[C@@H]3Cc3ccc(O)cc3)C[C@@H]2CC(C)C)cc1 | 10 µM (active)
11 | Cc1cccc(NC(=S)NCc2ccc3[nH]c4c(c3c2)CCCC4)c1 | 25.1 µM (active)
12 | COC(=O)c1ccc(OCC(=O)NC(C)(C)C)cc1 | inactive
13 | Cc1ccc(CNC(=O)CSc2c(C)cnc3c2c(=O)n(C)c(=O)n3C)cc1 | inactive
14 | Cc1nnc(SCc2cc(=O)c3cc(F)ccc3[nH]2)n1C | inactive
15 | Cc1cc(C)n(-c2nc(C(F)(F)F)nc3ccccc23)n1 | inactive
16 | CN(C)c1ccc(/C=C2\C=Cc3ccccc32)cc1Br | inactive
17 | CCOc1ccccc1N(CC)C(=O)Nc1cn(C)c(=O)c2ccccc12 | inactive
18 | CCCn1c(=N)c(C(=O)NCc2ccccc2)cc2c(=O)n3cccc(C)c3nc21 | inactive
19 | Cc1cccc(C(=O)Nc2nnc(S(=O)(=O)N3CCCCCC3)s2)c1 | inactive
20 | CCOc1ccc(N(CC)S(=O)(=O)N2CCCC(C(=O)Nc3ccc(C(C)=O)cc3)C2)cc1 (configuration not stated) | inactive
21 | CCCOc1ccccc1C1CC(=O)Nc2cc3c(cc21)OCO3 (configuration not stated) | 7.08 µM (active)
22 | Cc1cccc(NC(=O)c2nc(S(=O)(=O)Cc3ccccc3)ncc2Cl)c1 | 3.98 µM (active)
23 | CCN(CC)/[N+]([O-])=N/OCOC(=O)Cc1c(C)n(C(=O)c2ccc(Cl)cc2)c2ccc(OC)cc12 | inactive

Row | Compound | Potency
24 | O=C(COc1ccc(Br)cc1F)NC1CCN(Cc2ccccc2)CC1 | inactive
25 | Cc1ccc(C)c(S(=O)(=O)N2CCN(CC(=O)Nc3ccc([N+](=O)[O-])cc3)CC2)c1 | 8.91 µM (active)
26 | COc1ccc(-c2nc(CN3CCC(C(=O)NCCN(CC(C)C)CC(C)C)CC3)c(C)o2)cc1OC | inactive
27 | Cc1csc2nc(COC(=O)c3ccc(NC(=O)COc4ccccc4F)cc3)cc(=O)n12 | inactive
28 | Clc1cccc(N=C2NN=C(c3ccc4c(c3)OCCO4)CS2)c1 | 10 µM (active)
29 | Cc1cc(C)cc(NC(=S)NCCc2c[nH]c3ccccc23)c1 | inactive
30 | O=C(NC1(C(F)(F)F)N=C(c2ccccc2)N(C2CCCCC2)C1=O)c1ccccc1F (configuration not stated) | inactive
31 | CC(C)c1ccc(NC(=O)c2cc(S(=O)(=O)N3CCc4ccccc4C3)ccc2F)cc1 | inactive
32 | Cc1ccccc1Cn1nc(C)c(NC(=O)c2cc(-c3ccc(F)cc3)on2)c1C | inactive
33 | COc1ccc(C(=O)COC(=O)CCCC(=O)Nc2cc(C(F)(F)F)ccc2Cl)cc1 | inactive
34 | CCOc1ccc(C(NC(=O)c2cc(OC)c(OC)c(OC)c2)c2cc(Cl)c3cccnc3c2O)cc1 (configuration not stated) | inactive
35 | CC(=O)c1ccc[n+](C(C)CCC(C)[n+]2cccc(C(C)=O)c2)c1 (configuration not stated) | inactive
36 | CCCCCCCCNS(=O)(=O)CCNC1CCCCC1 | 17.8 µM (active)
37 | N/C(=N\S(=O)(=O)c1cc(C(F)(F)F)cc(C(F)(F)F)c1)c1cccs1 | 12.6 µM (active)
38 | O=C(c1ccco1)N(Cc1cccs1)c1ccc(O)cc1 | inactive
39 | COc1ccc(C2C(=O)N(C3CCCCC3)CC(=O)N2Cc2ccccc2Cl)cc1OC (configuration not stated) | inactive
40 | COc1ccc(-c2cn3c(C)c(C(=O)Nc4cc(C)cc(C)c4)sc3n2)cc1 | inactive
41 | COc1ccccc1NC(=O)CSc1oc(-c2ccco2)nc1S(=O)(=O)c1ccc(Br)cc1 | inactive
42 | COc1cccc(CNC(=O)CCC(=O)N2CC3CCCN3c3ccccc32)c1 (configuration not stated) | inactive
43 | O=C(Nc1ccc(C2CC2(Cl)Cl)cc1)c1cccc([N+](=O)[O-])c1 (configuration not stated) | 15.8 µM (active)
44 | O=[N+]([O-])c1ccc(S(=O)(=O)N2CCN(c3nc(-c4ccccc4)nc4ccccc34)CC2)cc1 | inactive
45 | CCOC(=O)CNC(=O)c1cc2c(=O)n3cccc(C)c3nc2s1 | inactive
46 | CCc1ccc(C(CNc2nc(C(F)(F)F)nc3ccccc23)N(C)C)cc1 (configuration not stated) | 11.2 µM (active)

Row | Compound | Potency
47 | CN(C)CCNC(=O)c1ccc(-c2cn3c(-c4ccc(Oc5ccccc5)cc4)cnc3cn2)cc1 | 11.2 µM (active)
48 | CCOC(=O)c1ccc2c(c1)N(Cc1cccc(OC)c1)C(=O)c1ccccc1S2(=O)=O | inactive
49 | COc1ccc(OCCNS(=O)(=O)Cc2ccccc2)cc1 | inactive
50 | CCCN(CCC)CCCNC(=O)Cn1ncc2c3ccccc3n(Cc3ccccc3)c2c1=O | inactive
51 | Cc1cccc(OCCCC(=O)Nc2sc3c(c2C(N)=O)CCC(C)C3)c1 (configuration not stated) | inactive
52 | COc1cccc(CNc2nc(NCc3ccccc3OC)nc3ccsc23)c1 | 10 µM (active)
53 | Cc1cccc(-n2ncc(C(=O)N3CCc4ccccc4C3)c2C2CCN(C(=O)OC(C)(C)C)CC2)c1 | inactive
54 | CCC(=O)Nc1ccc(Nc2nc(Cl)nc(Nc3ccc(NC(=O)CC)cc3)n2)cc1 | inactive
55 | CCN(c1ccc(Cl)cc1)S(=O)(=O)c1nnc(NC(=O)c2ccco2)s1 | inactive
56 | Cc1ccc(-c2nnc(SCc3ccccc3C)o2)cc1 | inactive
57 | CC(=O)N1c2ccccc2CC1C(=O)N1CCN(c2ccc(F)cc2)CC1 (configuration not stated) | inactive
58 | CC1=C(C(=O)N(C)C)CC(CC(=O)NCCc2ccccn2)C(=O)N1CCC1=CCCCC1 (configuration not stated) | inactive
59 | CC1=C(c2ccc(Cl)cc2)S(=O)(=O)N=C1N1CCN(c2cc(C)ccc2C)CC1 | inactive
60 | Cc1ccc(-c2nc3ccc(Cl)cn3c2Cc2ccccc2)cc1 | inactive
61 | COc1ccc(Cn2c(C(=O)O)c(CNCc3cccc(OC)c3)c3ccc(C)cc32)cc1 | inactive
62 | COc1ccc(-n2c(SC)nc3sc4c(c3c2=O)CCN(C(C)=O)C4)cc1 | inactive
63 | CN(C)C(=O)c1nc2ccc(Cl)cn2c1CNCc1cccc(OC(F)(F)F)c1 | inactive
64 | Cc1ccc(CNC(=O)C2(C(F)(F)F)C/C(=C\CCO)CCCO2)o1 (configuration not stated) | inactive
65 | CSc1ccc(CCNC(=O)c2cc(C)nc3c2c(C)nn3-c2cccc(F)c2)cc1 | inactive
66 | COc1ccc(S(=O)(=O)NCCOc2ccccc2)cc1F | inactive
67 | O=C(Cn1c(NCCO)nc2ccccc21)c1ccc(Cl)cc1Cl | inactive
68 | CN(NC(=O)c1ccccc1F)c1nc(C(F)(F)F)nc2ccccc12 | inactive
69 | Cc1ccc(-c2nc3cccc(C)n3c2Nc2ccc3c(c2)OCCO3)cc1 | inactive

Row | Compound | Potency
70 | CCC1=Nc2cc(C(=O)NCCCN3CCOCC3)ccc2Sc2ccc(Br)cc21 | inactive
71 | O=C1CC(c2ccc(F)cc2F)c2cc3c(cc2N1)OCO3 (configuration not stated) | inactive
72 | CCc1ccccc1NC(=O)c1cnn(-c2ccc(F)cc2)c1C1CCNCC1 | inactive
73 | CCN(CC)C(=O)C1=C(C)N(Cc2ccc(C(C)(C)C)cc2)C(=O)C(CC(=O)NCc2cccc3ccccc23)C1 (configuration not stated) | 17.8 µM (active)
74 | O=C(NC1CCN(Cc2ccccc2)CC1)c1cc(Br)c(Br)[nH]1 | inactive
75 | CCc1ccc(OCCCn2c(CCCNC(=O)C3CCCCC3)nc3ccccc32)cc1 | inactive
76 | COc1ccccc1OCCNC(=O)c1cc([N+](=O)[O-])cc([N+](=O)[O-])c1 | inactive
77 | Cc1ccc(-c2noc(CSc3nnc(-c4ccncc4)n3-c3ccc(F)cc3)n2)cc1 | inactive
78 | COc1cc(NC(=O)c2cncc(-c3ccc(C#N)cc3)c2)cc(C(=O)Nc2cccc(C(F)(F)F)c2)c1 | inactive
79 | Cc1ccc(NC(=O)Nc2nnc(-c3ccncc3)s2)cc1 | 11.2 µM (active)
80 | Cc1nc(SCC(=O)Nc2ccc(C(=O)O)cc2)n[nH]1 | inactive
81 | CCN(CCCNC(=O)c1ccc(Sc2ccc(C)cc2)c(NC(C)=O)c1)c1cccc(C)c1 | inactive
82 | CCc1ccc(NC(=O)N2CCN(C(=O)c3nsc4ccccc34)CC2)cc1 | inactive
83 | O=C(NCCCN1CCCCC1)c1ccc2c(c1)NC(=O)C(N1CCOCC1)S2 (configuration not stated) | inactive
84 | COC(=O)c1c(NC(=O)CCCOc2ccccc2)sc2c1CCC(C)C2 (configuration not stated) | inactive
85 | CN(C)C(CNC(=O)c1cc2ccccc2o1)c1ccccc1 (configuration not stated) | inactive
86 | CCN(CC)CCNC(=O)Cn1ncc2c3ccccc3n(Cc3ccccc3C)c2c1=O | 14.1 µM (active)
87 | COc1cc(-c2c(-c3ccc4c(c3)OCO4)noc2C)ccc1F | inactive
88 | COc1ccc(OCCn2cc(C(=O)C3CCCCC3)c3ccccc32)cc1 | inactive
89 | COc1cccc(-c2cccc(NC(=O)C3CCN(C4CCC4)CC3)c2)c1 | inactive
90 | C=CC[n+]1c(-c2ccc(C)cc2)csc1NNC(=O)Nc1ccccc1 | 11.2 µM (active)
91 | COCCNS(=O)(=O)c1cc(-c2nn3c(C)nnc3c3ccccc23)ccc1C | inactive
92 | Cc1ccc(C2C=C(c3ccc(Cl)cc3)Nc3nc(NC(=O)CCC(=O)O)nn32)cc1 (configuration not stated) | inactive

Source: PubChem BioAssay AID588855 (National Center for Advancing Translational Sciences (NCATS), 2011)
